Test results taken from PubChem BioAssay AID1159580 (chemical genetic matrix, 2015).
Screen size: about 5,500 compounds; about 2,000 (36%) were called active. About 18% were inconclusive and are not listed. No stated cut-off is given here; in the data, active means normalized growth mostly below about 0.91 (no sharp cut-off); inconclusive means no clear call, values can overlap the other calls; inactive means mostly above about 0.92. The list shows a part of the results.

Test: chemical genetic growth profiling, strain panel (AID 1159580);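 further: tested at 20 µM; growth read once vehicle control cultures reached saturation at 30 °C; 1 = growth at the plate median or of vehicle wells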
Details: growth OD

Measured: normalized growth

COc1ccc2c(c1OC)C(=O)OC2[C@H]1c2c(cc3c(c2OC)OCO3)CCN1C (stereo partly drawn)
inactive: S. cerevisiae deletion strains, locus YJR043C, strain POL32, stronger effect = lower value 0.986 | S. cerevisiae deletion strains, locus YJR066W, strain TOR1, stronger effect = lower value 0.973 | S. cerevisiae deletion strains, locus YKL009W, strain mrt4, stronger effect = lower value 0.972 | S. cerevisiae deletion strains, locus YKL068W, stronger effect = lower value 0.99 | S. cerevisiae deletion strains, locus YKL085W, strain MDH1 (second series), stronger effect = lower value 0.991 | S. cerevisiae deletion strains, locus YKL085W, strain MDH1, stronger effect = lower value 0.991 | S. cerevisiae deletion strains, locus YKL160W, strain elf1, stronger effect = lower value 1.01 | S. cerevisiae deletion strains, locus YKL190W, strain CNB1, stronger effect = lower value 0.995 | S. cerevisiae deletion strains, locus YKR001C, strain vps1, stronger effect = lower value 0.985 | S. cerevisiae deletion strains, locus YKR026C, strain gcn3, stronger effect = lower value 1 | S. cerevisiae deletion strains, locus YKR091W, strain srl3, stronger effect = lower value 1.01 | S. cerevisiae deletion strains, locus YLL001W, strain dnm1, stronger effect = lower value 0.973 | S. cerevisiae deletion strains, locus YLL026W, stronger effect = lower value 1.01 | S. cerevisiae deletion strains, locus YLL041C, strain sdh2, stronger effect = lower value 0.995 | S. cerevisiae deletion strains, locus YLR027C, strain aat2, stronger effect = lower value 1.02 | S. cerevisiae deletion strains, locus YLR039C, strain RIC1, stronger effect = lower value 0.997 | S. cerevisiae deletion strains, locus YLR058C, strain SHM2, stronger effect = lower value 1.01 | S. cerevisiae deletion strains, locus YLR102C, strain apc9, stronger effect = lower value 0.994 | S. cerevisiae deletion strains, locus YLR113W, strain HOG1, stronger effect = lower value 0.966 | S. cerevisiae deletion strains, locus YLR221C, strain rsa3, stronger effect = lower value 1 | S. cerevisiae deletion strains, locus YLR258W, strain gsy2, stronger effect = lower value 1.02 | S. cerevisiae deletion strains, locus YLR262C, strain YPT6 (second series), stronger effect = lower value 1.03 | S. cerevisiae deletion strains, locus YLR262C, strain YPT6, stronger effect = lower value 1 | S. cerevisiae deletion strains, locus YLR268W, strain sec22, stronger effect = lower value 0.948 | S. cerevisiae deletion strains, locus YLR320W, strain mms22, stronger effect = lower value 0.975 | S. cerevisiae deletion strains, locus YLR330W, strain CHS5, stronger effect = lower value 0.991 | S. cerevisiae deletion strains, locus YLR342W, strain FKS1 (second series), stronger effect = lower value 1.01 | S. cerevisiae deletion strains, locus YLR342W, strain FKS1, stronger effect = lower value 1.01 | S. cerevisiae deletion strains, locus YLR357W, strain rsc2, stronger effect = lower value 0.997 | S. cerevisiae deletion strains, locus YLR370C, strain arc18, stronger effect = lower value 1.02 | S. cerevisiae deletion strains, locus YLR371W, strain rom2, stronger effect = lower value 0.98 | S. cerevisiae deletion strains, locus YLR384C, strain iki3, stronger effect = lower value 1 | S. cerevisiae deletion strains, locus YLR418C, strain cdc73, stronger effect = lower value 0.984 | S. cerevisiae deletion strains, locus YML016C, strain PPZ1, stronger effect = lower value 1 | S. cerevisiae deletion strains, locus YML032C, strain rad52, stronger effect = lower value 0.99 | S. cerevisiae deletion strains, locus YML120C, strain ndi1, stronger effect = lower value 1.02 | S. cerevisiae deletion strains, locus YML124C, strain tub3, stronger effect = lower value 0.989 | S. cerevisiae deletion strains, locus YMR058W, strain fet3, stronger effect = lower value 1.01 | S. cerevisiae deletion strains, locus YMR078C, strain ctf18, stronger effect = lower value 0.993 | S. cerevisiae deletion strains, locus YMR125W, strain sto1, stronger effect = lower value 1.01 | S. cerevisiae deletion strains, locus YMR129W, stronger effect = lower value 1.01 | S. cerevisiae deletion strains, locus YMR205C, strain PFK2, stronger effect = lower value 0.981 | S. cerevisiae deletion strains, locus YMR223W, strain ubp8, stronger effect = lower value 1.01 | S. cerevisiae deletion strains, locus YMR231W, strain pep5, stronger effect = lower value 1.01 | S. cerevisiae deletion strains, locus YMR307W, strain GAS1, stronger effect = lower value 1 | S. cerevisiae deletion strains, locus YNL067W, strain RPL9B, stronger effect = lower value 0.993 | S. cerevisiae deletion strains, locus YNL071W, strain lat1, stronger effect = lower value 1.02 | S. cerevisiae deletion strains, locus YNL153C, strain GIM3, stronger effect = lower value 1.01 | S. cerevisiae deletion strains, locus YNL183C, strain NPR1, stronger effect = lower value 0.951 | S. cerevisiae deletion strains, locus YNL209W, strain ssb2, stronger effect = lower value 1 | S. cerevisiae deletion strains, locus YNL233W, strain BNI4, stronger effect = lower value 0.999 | S. cerevisiae deletion strains, locus YNL248C, strain rpa49, stronger effect = lower value 0.984 | S. cerevisiae deletion strains, locus YNL250W, strain rad50, stronger effect = lower value 0.985 | S. cerevisiae deletion strains, locus YNL271C, strain bni1, stronger effect = lower value 0.984 | S. cerevisiae deletion strains, locus YNL298W, strain CLA4, stronger effect = lower value 0.992 | S. cerevisiae deletion strains, locus YNL307C, strain MCK1, stronger effect = lower value 0.987 | S. cerevisiae deletion strains, locus YNL322C, strain KRE1 (second series), stronger effect = lower value 1.02 | S. cerevisiae deletion strains, locus YNR049C, strain mso1, stronger effect = lower value 1.01 | S. cerevisiae deletion strains, locus YNR052C, strain pop2, stronger effect = lower value 0.978 | S. cerevisiae deletion strains, locus YOL006C, strain TOP1, stronger effect = lower value 1.07 | S. cerevisiae deletion strains, locus YOL012C, strain htz1 0.809 | S. cerevisiae deletion strains, locus YOL147C, strain pex11, stronger effect = lower value 0.987 | S. cerevisiae deletion strains, locus YOR001W, strain rrp6, stronger effect = lower value 1.02 | S. cerevisiae deletion strains, locus YOR061W, strain CKA2, stronger effect = lower value 1.01 | S. cerevisiae deletion strains, locus YOR069W, strain VPS5, stronger effect = lower value 1 | S. cerevisiae deletion strains, locus YOR070C, strain gyp1, stronger effect = lower value 0.996 | S. cerevisiae deletion strains, locus YOR080W, strain dia2, stronger effect = lower value 1.04 | S. cerevisiae deletion strains, locus YOR083W, strain WHI5, stronger effect = lower value 0.953 | S. cerevisiae deletion strains, locus YOR106W, strain vam3, stronger effect = lower value 1.02 | S. cerevisiae deletion strains, locus YOR136W, strain idh2, stronger effect = lower value 0.995 | S. cerevisiae deletion strains, locus YOR144C, strain elg1, stronger effect = lower value 1 | S. cerevisiae deletion strains, locus YOR184W, strain ser1, stronger effect = lower value 0.976 | S. cerevisiae deletion strains, locus YOR231W, strain MKK1, stronger effect = lower value 0.985 | S. cerevisiae deletion strains, locus YOR265W, strain rbl2, stronger effect = lower value 1.02 | S. cerevisiae deletion strains, locus YOR270C, strain vph1, stronger effect = lower value 1.04 | S. cerevisiae deletion strains, locus YOR290C, strain snf2, stronger effect = lower value 1.02 | S. cerevisiae deletion strains, locus YOR316C, strain cot1, stronger effect = lower value 0.989 | S. cerevisiae deletion strains, locus YPL051W, strain arl3, stronger effect = lower value 1.02 | S. cerevisiae deletion strains, locus YPL078C, strain atp4, stronger effect = lower value 1 | S. cerevisiae deletion strains, locus YPL106C, strain sse1, stronger effect = lower value 1.07 | S. cerevisiae deletion strains, locus YPL240C, strain hsp82, stronger effect = lower value 1.01 | S. cerevisiae deletion strains, locus YPL256C, strain CLN2, stronger effect = lower value 0.984 | S. cerevisiae deletion strains, locus YPR119W, strain clb2, stronger effect = lower value 0.995 | S. cerevisiae deletion strains, locus YPR141C, strain kar3, stronger effect = lower value 0.993 | S. cerevisiae deletion strains, locus YPR163C, strain tif3, stronger effect = lower value 0.984 | S. cerevisiae deletion strains, locus YPR167C, strain met16, stronger effect = lower value 0.986 | S. cerevisiae deletion strains, strain wtn01, stronger effect = lower value 0.967 | S. cerevisiae strains, strain wild type, stronger effect = lower value 1.01
